# In the library only some 6.5% were active in any assay of this set; here they are far more common.
# IL-1B inflam inh: qHTS for Inhibitors of Inflammasome Signaling: IL-1-beta AlphaLISA Primary Screen; THP-1 LPS/ATP IL-1B secretion, AlphaLISA, 16 h; active compounds read low; activity change, % at 57.5 µM; actives 4.7% (n = 360,000); AID 743279, 2014; in the data active means activity change below about -50%; inconclusive means mostly about -30% to -49%; further: on the % scale 0 is the no-effect control and ±100 the full control effect
#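 THP-1 cells pretreated 1 hr with compounds (up to 57.5 uM final), then stimulated with LPS (250 ng/mL final) plus ATP (1.25 mM final); secreted IL-1B measured by AlphaLISA after 16 hr, decreased signal indicating inhibition.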
# HT1080NT lethal: qHTS for induction of synthetic lethality in tumor cells producing 2HG: qHTS for the HT-1080-NT fibrosarcoma cell line. HT-1080-NT fibrosarcoma viability, CellTiter-Glo ATP luminescence, 48 h. Potency, µM (doses to about 46.1 µM), for inactives: at the highest dose activity, negative = less viability, usual class: cytotoxic. actives 1.6% (n = 360,000). AID 686970, 2013;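 further: NT is the 2HG producing partner of a matched IDH1 knockdown line; potency means the concentration at half of the fitted maximal effect; 0% = DMSO-treated cells and -100% = media-only wells without cells; nearly all actives have a fitted effect of over 55% in size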
#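 A 48-hour cytotoxicity screen used HT-1080-NT cells plated 2 hours before compound delivery. ATP-based CellTiter-Glo luminescence measured viability, normalized to DMSO and no-cell controls.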
# TGFb SMAD3 inh: qHTS for Inhibitors of TGF-b. HepG2 CAGA-GFP TGF-b/SMAD3 reporter, GFP fluorescence, 18 h; TGF-beta stimulated, 500 pg/mL final. Potency, µM (doses to about 46.1 µM), inactives show at the highest dose activity, negative = inhibition, actives largely listed as inhibitors. actives 1.2% (n = 410,000); further: potency means the concentration at half of the fitted maximal effect; on the % scale 0 is the no-effect control and ±100 the full control effect; nearly all actives have a fitted effect of over 65% in size
#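 HEPG2 CAGA-GFP, 1000 cells/well; 2 h settle, 37 C; cpd via pin tool; TGF-b 500 pg/mL final; 18 h, 37 C; GFP imaging ex488/em500-530; %Activity normalised to -TGF-b and +DMSO controls; CRC fit, curve class.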
# HepG2 tox: qHTS for Inhibitors of TGF-b: Cytotox Counterscreen | HepG2 CAGA-GFP viability, ATP luminescence, 18 h | Potency, µM (titrated, usually from 46.1 µM), without a hit: at the top dose activity change, negative = cytotoxicity, usual class: cytotoxic | actives 0.76% (n = 410,000); further: potency means the concentration at half of the fitted maximal effect
#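 CellTiter-Glo luminescence gave cytotoxicity after 18 hours at 37 degrees C. The cells were HepG2 CAGA-GFP in 1% FBS DMEM, stimulated with 500 pg/mL TGF-beta after compound addition. %Activity was normalised to no-cell wells (complete cell-killing) and DMSO (no toxicity), and curves were fitted and classified.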
# Giardia kill: Small Molecules that selectively kill Giardia lamblia: qHTS; Giardia lamblia trophozoite viability; activity change, % at 7.66 µM, hits read low; actives 0.15% (n = 340,000); in the data active means activity change below about -80%; inconclusive means between about -30% and that limit;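 further: parasites exposed to compound for two days anaerobically before the ATP read; on the % scale 0 is the no-effect control and ±100 the full control effect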
#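 Luminescence from cellular ATP indicates surviving trophozoites (100 cells/well) following 48 hrs anaerobic compound treatment at 37 deg C; signal develops 15-30 min at room temperature.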
# HT1080 IDH1KD tx: qHTS for induction of synthetic lethality in tumor cells producing 2HG: qHTS for the HT-1080-IDH1KD cell line | AID 686971, 2013 | HT-1080 IDH1 knockdown viability, ATP luminescence, 48 h | Potency, µM (highest dose often 46.1 µM), for the others: top-dose activity, negative = toxicity, hits mostly cytotoxic | actives 2% (n = 360,000);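 further: potency means the concentration at half of the fitted maximal effect; 0% = DMSO wells and -100% = cell-free medium wells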
#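 HT-1080-IDH1KD cells (IDH1 knocked down), 750/well in RPMI with 5% FBS, treated with compound 48 h at 37 degrees C. Viability by CellTiter-Glo luminescence, normalised to DMSO and no-cell wells; concentration-response curves classed.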
# Active calls of the source: *; u = inconclusive; x = no result shown; ! = not active in a repeat. Unless noted, the call rests on the fitted dose curve; in most records, active means well fitted curve in the direction sought with a large enough effect; inconclusive means small, poorly fitted or top-dose-only effect, or another doubt; inactive means no such curve, though single readings can be large; an effect the other way counts as inactive or inconclusive.
SMILES,IL-1B inflam inh,HT1080NT lethal,TGFb SMAD3 inh,HepG2 tox,Giardia kill,HT1080 IDH1KD tx
CCOc1ccc(-n2c(O)c(N=Nc3ccc([N+](=O)[O-])cc3)c(=O)[nH]c2=O)cc1,18,2%,-20%,-9%,-8,-2%
CCOc1ccc(S(=O)(=O)N(C)c2ccc(OCC(=O)N3c4ccc(C)cc4C4CN(C)CCC43)cc2)cc1 (centres undefined),-50*,x,-4%,-27%,6,u
Cc1ccc(-c2cc(C(F)F)n3ncc(C(=O)N4CCc5ccccc5C4)c3n2)cc1,0,6%,11µM*,-13%,-29,10%
COC(=O)C1=C(c2ccccc2OCc2ccccc2)C[C@@H]2CC[C@H]1N2C(=O)NCc1ccc(F)cc1,u,-22%,u,1%,7,u
O=C1NC(=O)C(=Cc2c(Cl)cccc2Cl)C(=O)N1,-58*,-9%,u,-32%,-16,0%
S=P1(Oc2ccccc2)Nc2ccccc2N1,15,-1%,0%,12%,16,5%
O=C1NC(=O)C(CCc2ccncc2)(Cc2cccc(Cl)c2Cl)C(=O)N1c1ccc(Br)cc1 (centres undefined),26,16µM*,-10%,-3%,-11,8.2µM*
COc1ccc(C=O)cc1,0,u,28%,-2%,28,10%
CC1CCCN(CCCNC(=O)c2ccc3c(c2)N(Cc2cccc(Cl)c2)C(=O)c2ccccc2S3=O)C1 (centres undefined),u,-25%,18µM*,13µM*,x,u
C[C@H]1CCC/C=C/C2C[C@H](O)CC2[C@H](O)/C=C/C(=O)O1 (some centres undefined),-64*,0.037µM*,0.1µM*,-27%,18,0.029µM*
COc1ccc(/C=N\NC(=O)c2cccc(F)c2)cc1COc1ccccc1,78,1.2µM*,u,46%,23,0.58µM*
CCn1cc(C(=O)NCc2ccccc2)c2ccccc21,-16,2%,-1%,0%,-26,2%
C=C1C(=O)[C@@]23C[C@H]4[C@@H]5[C@@]6(C)CCC[C@@]57[C@@H]2[C@@H](O)[C@@H]1C[C@H]3[C@H]7N4C6,-108*,u,13µM*,-48%,-3,u
N#Cc1c(/N=C/c2c(O)n(Cc3ccco3)c(=O)[nH]c2=O)sc2c1CCCC2,2,0%,18%,-4%,-5,-5%
COCCCNC(=O)c1c(N)n(Cc2ccco2)c2nc3ccccc3nc12,-55*,-6%,u,-29%,-3,-2%
CCOP(=S)(OCC)SCC(=O)NC(C(=O)O)C(C)C (centres undefined),43,17%,-1%,-1%,6,9%
Cc1ccc(C[n+]2c(-c3ccc(C)cc3)cc(-c3ccc(C)cc3)cc2-c2ccc(C)cc2)cc1,-111*,3.3µM*,u,-109%,3,2.6µM*
O=c1c2ccccc2[se]n1-c1ccccc1,-114*,23µM*,u,-29%,-19,u
COC(=O)C1=C(c2ccc(OC(F)(F)F)cc2)C[C@@H]2CC[C@H]1N2C(=O)NCCOc1ccccc1Cl,-58*,-27%,u,-28%,-4,-15%
CC(C)c1nn2c(=O)cc(COC(=O)Cc3ccccc3)nc2s1,x,x,1%,8%,x,x
COC1/C=C/C=C(\C)Cc2cc(O)c(Cl)c(c2)N(C)C(=O)CC(OC(=O)C(C)C)C2(C)OC2C(C)C2CC1(O)NC(=O)O2 (centres undefined),6,0.0092µM*,u,-5%,u,u
CNC(C)C#Cc1ccc2oc3cc(C)c(C)cc3c(=O)c2c1 (centres undefined),-64*,-19%,u,-25%,10,-25%
Cc1ccc2c(c1)N(C(C)C(=O)N1CCC3(CC1)OCCO3)C(=O)CO2 (centres undefined),-6,12%,33%,9%,13,-1%
CCOC(=O)C(C(=O)OCC)C(Nc1ccc(Br)cc1)c1ccccc1 (centres undefined),-71*,u,u,11µM*,0,13µM*
COC(=O)C1=C(c2ccc3ccccc3c2)C[C@@H]2CC[C@H]1N2C(=O)N1CCC(O)CC1,19,-6%,-13%,-19%,39,3%
SMILES,IL-1B inflam inh,HT1080NT lethal,TGFb SMAD3 inh,HepG2 tox,Giardia kill,HT1080 IDH1KD tx
Cc1cccc(-c2nc3ccc(C(=O)N4CCC5(CC4)OCCO5)cc3nc2-c2cccc(C)c2)c1,-77*,u,u,2%,18,u
O=[N+]([O-])c1ccc(O)c([N+](=O)[O-])c1,43,-19%,26%,10%,u,-24%
COC(=O)C1=C(c2ccc(OC(F)(F)F)cc2)C[C@@H]2CC[C@H]1N2C(=O)NC(C)C,0,12%,-5%,-13%,5,15%
Cc1cc(=O)oc2cc(OCC(=O)N3CCC(C(=O)O)(c4ccccc4)CC3)ccc12,2,-1%,12%,-4%,-12,1%
O=C(O)c1cccc2nc3ccccc3nc12,15,-7%,u,-64%,8,1%
Cc1cc(C)c(C(=O)CSc2n[nH]c(=O)n2C2CC2)cc1C,-7,-16%,-17%,-26%,16,32µM*
O=C1NC(=O)C(=Cc2ccc(-c3ccc(S(=O)(=O)N4CCOCC4)cc3)o2)C(=O)N1,-3,15%,-6%,-10%,2,13%
CCCC[N+]12CCC(CC1)C(Cc1ccccc1)C2 (centres undefined),x,-12%,-1%,-10%,-16,-9%
Cc1nc2c(=O)n(C)c(=O)nc-2n(C)n1,-100*,2.6µM*,0.63µM*,0.63µM*,-107*,1.3µM*
c1ccc2c(CN3CCCCC3)c[nH]c2c1,0,-1%,0%,-29%,3,-4%
CCCNC(=O)c1c(N)n(Cc2ccco2)c2nc3ccccc3nc12,-89*,11µM*,-12%,-28%,21,u
CN1CCN(c2ccc3c(c2)S(=O)(=O)c2ccccc2C3=O)CC1,-11,-29%,u,-23%,6,1%
Cc1c(CC(=O)N2C[C@H]3C[C@@H](C2)c2cccc(=O)n2C3)c(=O)oc2c(C)c(O)ccc12,-3,0%,-15%,-7%,19,-3%
COc1ccc2c(c1O)-c1c(OC)c(OC)cc3c1[C@H](C2)N(C)CC3,10,u,-8%,-16%,11,17%
CCOC(=O)N1CCC(NC(=O)CCc2nc(C3=CCN(C)CC3)no2)CC1,-63*!,7%,0%,6%,14,17%

# Screening data from PubChem BioAssay.
